Assay outcomes from PubChem.
SMN2 splice enh: enhancers of SMN2 splice variant expression; HEK293 SMN2-luciferase splicing reporter, luminescence, 30-36 h; Potency, µM (titrated, usually from 46.1 µM), for inactives: at the top dose activity change, positive = activation, hits mostly activators; 210,000 tested, 2.8% active; further: % of control where 0% means no effect; nearly all actives have a fitted effect of over 55% in size
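HEK293 cells carry an SMN2 minigene-luciferase reporter in which exon 7 inclusion puts luciferase in frame. Cells were seeded at 2000 cells/well, attached for 10-12 hours, then exposed to compounds for 30-36 hours at 37C before ONE-Glo luminescence.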
ELG1 genotox: inducers of genotoxicity in HEK293T ELG1-luciferase cells; Potency, µM (titrated, usually from 46 µM), for the others: at the top dose activity change, positive = activation, usual class: activators; HEK293T ELG1-luciferase reporter, luminescence, 16 h; 330,000 tested, 1.3% active; further: % of control where 0% means no effect; nearly all actives have a fitted effect of over 60% in size
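Genotoxicity was scored as increased ELG1-luciferase reporter signal, measured by ONE-Glo luminescence (30 min, room temperature). Compound or vehicle exposure of the HEK293T reporter cells lasted 16 hr at 37°C.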
Luc counter: blocks Kinase-Glo luciferase, a counter-screen artifact | Q27757 | Kinase-Glo luciferase, ATP luminescence, 8 min | Potency, µM (titrated, usually from 38.3 µM), inactives show top-dose activity change, negative = inhibition, usual class: inhibitors | 200,000 tested, 0.28% active; further: on the % scale 0 is the no-effect control and ±100 the full control effect; nearly all actives have a fitted effect of over 60% in size
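Light output from Kinase-Glo luciferase with luciferin and 10 uM ATP in 50 mM imidazole pH 7.2, KCl, MgCl2, Tween 20, BSA; compound pin-delivered, 8-min ambient incubation, then luminescence read.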
FLuc modulator: counter-screen for miR-21 project: firefly luciferase inhibitors or activators; AID 588342; Potency, µM (series often up to 57.5 µM), inactives show at the top dose activity change, negative = inhibition, actives largely listed as inhibitors; 360,000 tested, 6.9% active; P08659; purified FLuc, Km substrates, luminescence inhibition;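 further: plate controls were vehicle for no effect and reference inhibitor for full effect; nearly all actives have a fitted effect of over 55% in size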
Target sequence (P08659 whole entry, looked up): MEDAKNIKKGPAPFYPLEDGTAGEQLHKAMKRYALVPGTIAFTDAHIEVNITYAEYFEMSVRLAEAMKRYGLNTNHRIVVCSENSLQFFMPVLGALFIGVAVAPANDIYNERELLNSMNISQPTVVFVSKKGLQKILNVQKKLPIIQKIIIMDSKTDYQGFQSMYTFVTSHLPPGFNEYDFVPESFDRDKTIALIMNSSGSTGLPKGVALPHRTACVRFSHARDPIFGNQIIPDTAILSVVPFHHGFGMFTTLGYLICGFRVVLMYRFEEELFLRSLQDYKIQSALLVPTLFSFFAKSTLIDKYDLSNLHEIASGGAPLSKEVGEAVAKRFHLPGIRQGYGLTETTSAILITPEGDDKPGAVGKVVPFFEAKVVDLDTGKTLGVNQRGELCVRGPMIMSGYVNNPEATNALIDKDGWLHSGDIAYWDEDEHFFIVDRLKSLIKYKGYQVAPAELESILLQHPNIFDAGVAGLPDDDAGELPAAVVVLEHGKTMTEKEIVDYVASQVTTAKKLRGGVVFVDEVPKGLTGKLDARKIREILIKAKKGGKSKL
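Purified P. pyralis luciferase, 10 nM final, with Km-level 10 uM D-luciferin and 10 uM ATP in 50 mM Tris acetate pH 7.5, 10 mM Mg acetate, 0.01% Tween-20, 0.05% BSA; 6-point qHTS titration about 60 µM downward; luminescence read.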
Rab9 prom act: activates the Rab9 promoter. Huh7 Rab9 promoter-luciferase reporter, luminescence, 24 h. Potency, µM (top dose mostly 9.22 µM), inactives show at the highest dose activation, negative = inhibition, most hits filed as activators. 320,000 tested, 2.8% active. AID 485297; further: % of control where 0% means no effect; nearly all actives have a fitted effect of over 60% in size
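Quantitative HTS format; Huh7 Rab9-luciferase reporter cells (1500/well) receive compound 2 h post-plating, incubate 24 h at 37 °C, then get luciferase reagent for 10 min before luminescence reading.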
NPC1 prom act: activates the NPC1 promoter; Potency, µM (series often up to 9.22 µM), without a hit: top-dose activation, usual class: activators; 320,000 tested, 2.4% active; Huh7 NPC1 promoter luciferase reporter, 24 h; further: % of control where 0% means no effect; nearly all actives have a fitted effect of over 60% in size
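NPC1 promoter–luciferase Huh7 cells; 24 h compound; luminescence.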
Starred values were filed as active, the others as inactive; ? = inconclusive; nt = not tested or not shown; [ ] = remark or other dose. This is a sample that favours compounds with a hit; in the whole collection about 7.3% have one here. The call rests on the fitted dose curve; in most records, active means well fitted curve in the direction sought with a large enough effect; inconclusive means small, poorly fitted or top-dose-only effect, or another doubt; inactive means no such curve, though single readings can be large; an effect the other way counts as inactive or inconclusive. Potency means the concentration at half of the fitted maximal effect.

SMILES | SMN2 splice enh | ELG1 genotox | Luc counter | FLuc modulator | Rab9 prom act | NPC1 prom act
CCOc1ccc(-n2nc3ccc(NC(=O)Cc4ccccc4)cc3n2)cc1 | -6% | nt | nt | 3% | nt | nt
CCOC(=O)c1csc(NC(=O)C2CCCCC2)n1 | ? | ? | -2% | ? | 27% | 23%
CCOc1ccccc1/C=C/c1cc(C(=O)O)c2ccccc2n1 | nt | 10% | nt | 13µM* | 14% | 22%
CC(C)Cc1nnc(NC(=O)CC(=O)Nc2ccccc2C(=O)O)s1 | -10% | 8% | -3% | 15µM* | 7% | 12%
CCOc1ccc2[nH]c3c(N4CCN(C(=O)c5ccco5)CC4)ncnc3c2c1 | nt | -9% | nt | ? | -4% | -1%
O=C(COC(=O)c1ccccc1-c1ccccc1[N+](=O)[O-])c1ccccc1 | 1% | -2% | 1% | ? | 2% | -3%
COc1cc(SC)ccc1C(=O)Nc1ccc(Cl)cn1 | nt | ? | -23% | 0.076µM* | 0.89µM* | 0.89µM*
Cc1cccc(Cn2c(SCc3ccc(C(=O)NCc4cccs4)cc3)nc3cccnc32)c1 | nt | nt | nt | -15% | nt | nt
CC(=O)c1cnc(Nc2ccccc2)s1 | 2% | 11% | 5% | -18% | 5% | 3%
Cc1ccc(-c2cc(-c3ccc4c(c3)NC(=O)CO4)nc3c2COc2ccc(C)cc2-3)cc1 | 2% | nt | nt | ? | nt | nt
O=C(Nc1ccc2c(c1)OCCO2)c1cc(F)c(F)cc1Cl | nt | ? | nt | 12µM* | 2.5µM* | 2.2µM*
Cc1sc(NC(=O)c2ccco2)c(CN2CCN(c3ccccn3)CC2)c1C | nt | 4% | nt | 6µM* | 10% | 8%
COc1cc(C(=O)Oc2ccccc2/C=N/NC(=O)c2ccc(Cl)cc2)cc(OC)c1OC | -101% | ? | -1% | 6.7µM* | -24% | 0%
Cc1ccc(C(=O)NC(=S)NNC(=O)c2ccccc2O)cc1 | nt | 9% | nt | ? | 2% | 1%
O=C1N/C(=N/N=C/c2ccc(O)cc2)SC1Cc1ccccc1 (stereo not drawn) | nt | 14% | nt | 2.4µM* | 1% | 2%
Cn1c(=O)cc(OCC(=O)NC2CCCCC2)c2ccccc21 | 11% | 5% | -1% | 3% | -2% | -5%
Cc1ccc(C(=O)Nc2ccc(N3CCOCC3)cc2)cc1 | nt | 21µM* | nt | 12µM* | 4µM* | 2.8µM*
CC/C(=N\Nc1nncc2ccccc12)c1ccc(F)cc1 | nt | 16µM* | nt | 12µM* | ? | ?
CC#CCN1c2ccccc2[C@]23C[C@@H](C(=O)OC)N(S(=O)(=O)c4ccc(C)cc4)C2=NC(C(=O)OC)=C(C(=O)OC)[C@H]13 | 1%[9.22 µM] | nt | 0%[7.66 µM] | nt | nt | nt
CCOC(=O)C1CCCN(C(=O)c2cc(-c3ccccc3)nc3ccccc23)C1 (stereo not drawn) | -6% | 2% | -5% | ? | -1% | -1%
COc1cc(NC(=O)CC(C)S(=O)(=O)c2cc3c4c(c2)CCN4C(=O)CC3)cc(OC)c1 (stereo not drawn) | nt | nt | nt | 3% | nt | nt
N#C/C(=C\c1c(Cl)cccc1Cl)c1nc2ccccc2[nH]1 | nt | -4% | nt | ? | -2% | 4%
CCCCOC(=O)c1ccc(NC(=O)C2CCCO2)cc1 (stereo not drawn) | 8% | 15% | 0% | ? | ? | 28%
Oc1ccc(N=Nc2cccc(Cl)c2)cc1C=Nc1ccc(N2CCOCC2)cc1 | -67% | 7% | 1% | -17% | 0% | 13%
